Hits are enriched below; roughly 19% of the tested compounds scored in any of these assays.
TDP1 cell noCPT – qHTS for Inhibitors of human tyrosyl-DNA phosphodiesterase 1 (TDP1): qHTS in cells in absence of CPT | DT40 Tdp1-/- hTDP1 cells, no CPT, ATP luminescence, 48 h | Potency, µM (titrated, usually from 46.2 µM), for the others: at the top dose activity change, negative = growth inhibition, actives largely listed as inhibitors | hit rate 15% among 420,000 | AID 686978, 2013; also: potency is read from the fitted curve at half-maximal effect; nearly all actives have a fitted effect of over 55% in size
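Camptothecin absent (DMSO only). Human TDP1-complemented DT40 knockout cells, 400 cells/well, 37 °C for minimum 48 hr; ATP measured via CellTiter-Glo, 30 min dark incubation, luminescence.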
TDP1 cell CPT – qHTS for Inhibitors of human tyrosyl-DNA phosphodiesterase 1 (TDP1): qHTS in cells in presence of CPT. chicken DT40 Tdp1-/-;hTDP1 cells + 20 nM CPT, ATP luminescence, 48 h. Potency, µM (doses to about 46.2 µM), for inactives: top-dose activity change, negative = growth inhibition, hits mostly inhibitors. hit rate 12% among 420,000. AID 686979, 2013; also: potency is read from the fitted curve at half-maximal effect; nearly all actives have a fitted effect of over 55% in size
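Chicken DT40 Tdp1-/- cells stably complemented with human TDP1 were seeded at 400 cells/well in medium containing 20 nM camptothecin, exposed to pin-transferred compounds, and grown at 37 °C for at least 48 hr. Viability was read as ATP luminescence.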
HT1080NT lethal – qHTS for induction of synthetic lethality in tumor cells producing 2HG: qHTS for the HT-1080-NT fibrosarcoma cell line; HT-1080-NT fibrosarcoma viability, CellTiter-Glo ATP luminescence, 48 h; Potency, µM (doses to about 46.1 µM), inactives show at the highest dose activity, negative = less viability, actives largely listed as cytotoxic; hit rate 1.6% among 360,000;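 also: NT is the 2HG producing partner of a matched IDH1 knockdown line; potency is read from the fitted curve at half-maximal effect; 0% = DMSO-treated cells and -100% = media-only wells without cells; nearly all actives have a fitted effect of over 55% in size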
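Compounds were tested in concentration-response format on HT-1080-NT cells for 48 hours at 37 degrees C. Cell viability came from CellTiter-Glo luminescence; curves were classified by r2, response magnitude and activity.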
IL1B secr inh – qHTS for Inhibitors of Inflammasome Signaling: IL-1-beta AlphaLISA Primary Screen; activity change, % at 57.5 µM; THP-1 LPS/ATP IL-1B secretion, AlphaLISA, 16 h; active compounds read low; hit rate 4.7% among 360,000; AID 743279, 2014; in the data active = activity change below about -50%; inconclusive = mostly about -30% to -49%
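Secreted IL-1B measured by AlphaLISA bead assay after 16 h compound exposure of THP-1 cells; compounds (final up to 57.5 uM) added 1 h before LPS (250 ng/mL) and ATP (1.25 mM) stimulation; lower signal means less secretion.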
HT1080 IDH1KD tx – qHTS for induction of synthetic lethality in tumor cells producing 2HG: qHTS for the HT-1080-IDH1KD cell line | HT-1080 IDH1 knockdown viability, ATP luminescence, 48 h | Potency, µM (titrated, usually from 46.1 µM), inactives show at the top dose activity, negative = toxicity, actives largely listed as cytotoxic | hit rate 2% among 360,000 | AID 686971, 2013;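 also: potency is read from the fitted curve at half-maximal effect; 0% = DMSO wells and -100% = cell-free medium wells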
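HT-1080-IDH1KD cells (IDH1 knocked down), 750/well in RPMI with 5% FBS, treated with compound 48 h at 37 degrees C. Viability by CellTiter-Glo luminescence, normalised to DMSO and no-cell wells; concentration-response curves classed.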
Starred values were filed as active, the others as inactive. Unless noted, calls follow the shape of the dose curve; as a rule, active = well fitted curve in the direction sought with a large enough effect; inconclusive = small, poorly fitted or top-dose-only effect, or another doubt; inactive = no such curve, though single readings can be large; an effect the other way counts as inactive or inconclusive. Unless noted, % is scaled to controls: 0 for no effect and ±100 for the full control effect.

COc1ccc(/C=N/NC(=O)c2ccc(COc3cccc4cccnc34)cc2)cc1O was read as TDP1 cell noCPT 13µM*, TDP1 cell CPT inconclusive, HT1080NT lethal -9%, IL1B secr inh -1 and HT1080 IDH1KD tx -9%.
For C=CCSc1nc2ccccc2c(=O)n1C1CCOC(C)(C)C1 (configuration not stated) the results were TDP1 cell noCPT 23µM*, TDP1 cell CPT 16µM*, HT1080NT lethal -10%, IL1B secr inh 49 and HT1080 IDH1KD tx -7%.
Screening COc1ccccc1-c1nc(NCc2cnc(C)cn2)c2ccccc2n1 returned TDP1 cell noCPT inconclusive and TDP1 cell CPT 16µM*.
`CCOC(=O)c1c(S(=O)(=O)N2CCCC(C(=O)N3CCN(c4ccc(F)cc4)CC3)C2)c(C)n(C)c1C` (configuration not stated) gave TDP1 cell noCPT inconclusive and TDP1 cell CPT 23µM*.
For COc1ccc(C(CNC(=O)COc2ccc(C)c(C)c2)N2CCCCC2)cc1 (configuration not stated) the results were TDP1 cell noCPT inconclusive, TDP1 cell CPT 23µM*, HT1080NT lethal -13%, IL1B secr inh 4 and HT1080 IDH1KD tx -1%.
For Cc1nn(-c2ccccc2)c2c1C1(C(=O)N3c4c(cccc41)C(C)CC3(C)C)C(C#N)=C(N)O2 (configuration not stated) the results were TDP1 cell noCPT inconclusive, TDP1 cell CPT inconclusive, HT1080NT lethal inconclusive, IL1B secr inh -26 and HT1080 IDH1KD tx inconclusive.
`CC1(C)Cc2c(cnn2-c2ccccc2)-c2c1c1ccccc1n2CC(O)CCl` (configuration not stated) gave TDP1 cell noCPT inconclusive, TDP1 cell CPT inconclusive, HT1080NT lethal 18µM*, IL1B secr inh 21 and HT1080 IDH1KD tx 21µM*.
For COC(=O)c1sccc1S(=O)(=O)N(CC(=O)Nc1cc(F)ccc1F)c1ccc(C)c(C)c1 the results were TDP1 cell noCPT 13µM* and TDP1 cell CPT inconclusive.
Screening O=C(O)CCCn1ccc2cc(S(=O)(=O)N3CCCC3)ccc21 returned TDP1 cell noCPT 27%, TDP1 cell CPT -14%, HT1080NT lethal -9%, IL1B secr inh 29 and HT1080 IDH1KD tx -3%.
`O=C(OCc1cn([C@H]2CN(CC3CCCCC3)[C@@H](c3ccc(Cl)cc3)C[C@@H]2O)nn1)c1ccccc1` gave TDP1 cell noCPT 16µM*, TDP1 cell CPT inconclusive, HT1080NT lethal inconclusive, IL1B secr inh -5 and HT1080 IDH1KD tx inconclusive.
`O=C(Oc1ccccc1)N1CCC2(CC1)CCN(c1ccccc1)CC2` gave TDP1 cell noCPT 18µM* and TDP1 cell CPT inconclusive.
O=[N+]([O-])/C(Cl)=C(/NCCO)C(Cl)=C(Cl)Cl was read as TDP1 cell noCPT 0%, TDP1 cell CPT -4%, HT1080NT lethal -2%, IL1B secr inh 24 and HT1080 IDH1KD tx 0%.
For CC1c2ccsc2CCN1S(=O)(=O)c1ccccc1 (configuration not stated) the results were TDP1 cell noCPT -16%, TDP1 cell CPT -18%, HT1080NT lethal -2%, IL1B secr inh -6 and HT1080 IDH1KD tx -13%.
For O=C(N=Nc1c(O)[nH]c2ccccc12)c1ccc2c(c1)OCO2 the results were TDP1 cell noCPT inconclusive, TDP1 cell CPT inconclusive, HT1080NT lethal 0%, IL1B secr inh -15 and HT1080 IDH1KD tx -1%.
Cc1ccnc(Nc2nc(-c3ccc(O)c(O)c3)cs2)c1 was read as TDP1 cell noCPT 3.3µM*, TDP1 cell CPT 2.1µM*, HT1080NT lethal -25%, IL1B secr inh -60* and HT1080 IDH1KD tx inconclusive.
CCOC(=O)N1CCN(C2=C(NS(=O)(=O)c3ccccc3)C(=O)c3ccccc3C2=O)CC1 was read as TDP1 cell noCPT inconclusive, TDP1 cell CPT 13µM*, HT1080NT lethal inconclusive, IL1B secr inh 6 and HT1080 IDH1KD tx -25%.
For CCOc1ccc(C(=O)Nc2ccc3c(c2)OCCO3)cc1OC the results were TDP1 cell noCPT -8%, TDP1 cell CPT inconclusive, HT1080NT lethal inconclusive, IL1B secr inh -9 and HT1080 IDH1KD tx inconclusive.
`O=S(=O)(NCC(c1ccco1)N1CCN(c2ccc(F)cc2)CC1)c1ccccc1` (configuration not stated) gave TDP1 cell noCPT 21µM* and TDP1 cell CPT inconclusive.
For O=C(Nc1ccc(Cn2ccnc2)cc1)c1cccc(C(F)(F)F)c1 the results were TDP1 cell noCPT -17%, TDP1 cell CPT -24%, HT1080NT lethal 1%, IL1B secr inh -54* and HT1080 IDH1KD tx -11%.
Cc1cc2cc(C(=O)N3CCc4c([nH]c5ccccc45)C3c3ccccn3)ccc2o1 (configuration not stated) was read as TDP1 cell noCPT 18µM*, TDP1 cell CPT inconclusive, HT1080NT lethal -16%, IL1B secr inh -25 and HT1080 IDH1KD tx inconclusive.
Screening Cc1cccc(C)c1NC(=O)C(c1ccccc1)N1CCN(C)CC1 (configuration not stated) returned TDP1 cell noCPT -24%, TDP1 cell CPT -1%, HT1080NT lethal 5%, IL1B secr inh -13 and HT1080 IDH1KD tx 24%.
Screening Oc1ccc(-c2csc(Nc3ccccn3)n2)cc1O returned TDP1 cell noCPT 2.6µM*, TDP1 cell CPT 5.2µM*, HT1080NT lethal -21%, IL1B secr inh inconclusive and HT1080 IDH1KD tx -23%.
`OC(CN1CCCCC1)Cn1c2ccccc2c2cc(Br)ccc21` (configuration not stated) gave TDP1 cell noCPT 16µM*, TDP1 cell CPT 16µM*, HT1080NT lethal 23µM*, IL1B secr inh -75* and HT1080 IDH1KD tx inconclusive.
CCOc1ccccc1NC(=O)c1c(NC(=O)COc2ccccc2)sc2c1CCCCC2 was read as TDP1 cell noCPT 2.1µM* and TDP1 cell CPT 2.1µM*.
For COCCNC(=O)C(c1ccc(C)cc1)N(C(=O)C(=O)NC1CCCC1)c1ccc2c(c1)OCCO2 (configuration not stated) the results were TDP1 cell noCPT 0%, TDP1 cell CPT -7%, HT1080NT lethal 0%, IL1B secr inh 28 and HT1080 IDH1KD tx 6%.
Screening O=C(Nc1cccnc1)C(Cc1ccccc1)n1cccc1 (configuration not stated) returned TDP1 cell noCPT -15%, TDP1 cell CPT inconclusive, HT1080NT lethal -8%, IL1B secr inh 0 and HT1080 IDH1KD tx -13%.

Bioassay records from PubChem.
